# Experiments:
# Test in all cases: PBM binding z-score (relative to random genomic background probes); higher = stronger binding; sequences stand for … in GC…GCGATTGACAGCGTAGAATGAAGG
# [1] = tested on: PPARg:RXRa DBDmut IVT, anti-RXR (DBD mutation: RXRa K156A/R161A, NR concentration 270 nM, RXRa partner concentration 90 nM)
# Summary of the method: (§1)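 Ligand-free nuclear receptor dimers were applied to custom Agilent 4×180K protein-binding microarrays whose double-stranded probes carried direct-repeat seeds, single-nucleotide variants, half-site ablations and random human genomic background sequences in 34-nt variable regions. Incubation lasted 1 h. Binding z-scores were computed against the random background probes from regression-normalized fluorescence.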
# [2] = tested on: PPARg:RXRa IVT, anti-PPARg (NR concentration 270 nM, RXRa partner concentration 90 nM)
# Summary of the method: as §1
# [3] = tested on: PPARg DBDmut:RXRa IVT, anti-PPARg (DBD mutation: PPARg1 K132A/R137A, NR concentration 270 nM, RXRa partner concentration 90 nM)
# Summary of the method: as §1
# [4] = tested on: PPARg DBDmut IVT, anti-PPARg (DBD mutation: PPARg1 K132A/R137A, NR concentration 270 nM)
# Summary of the method: as §1
# [5] = tested on: PPARg homodimer (NR concentration 180 nM)
# Summary of the method: as §1
# [6] = tested on: PXR:RXRa (NR concentration 270 nM, RXRa partner concentration 90 nM)
# Summary of the method: as §1
# [7] = tested on: PXR homodimer (NR concentration 270 nM)
# Summary of the method: as §1
# [8] = tested on: RARa:RXR (NR concentration 270 nM, RXRa partner concentration 90 nM)
# Summary of the method: as §1
# [9] = tested on: RARa homodimer (NR concentration 270 nM)
# Summary of the method: as §1
# [10] = tested on: RARb:RXRa (NR concentration 270 nM, RXRa partner concentration 90 nM)
# Summary of the method: as §1
# [11] = tested on: RARb homodimer (NR concentration 270 nM)
# Summary of the method: as §1
# [12] = tested on: RARg:RXRa (NR concentration 270 nM, RXRa partner concentration 90 nM)
# Summary of the method: as §1
# [13] = tested on: RARg homodimer (NR concentration 270 nM)
# Summary of the method: as §1
# [14] = tested on: RXRa DBDmut IVT, anti-RXR (DBD mutation: RXRa K156A/R161A, NR concentration 90 nM)
# Summary of the method: as §1
# [15] = tested on: RXRa homodimer (NR concentration 180 nM)
# Summary of the method: as §1
# [16] = tested on: THRa:RXRa (NR concentration 90 nM, RXRa partner concentration 90 nM)
# Summary of the method: as §1
# [17] = tested on: THRa homodimer (NR concentration 90 nM)
# Summary of the method: as §1
# [18] = tested on: VDR homodimer (NR concentration 270 nM)
# Summary of the method: as §1
Sequence,PBM binding z-score [1],PBM binding z-score [2],PBM binding z-score [3],PBM binding z-score [4],PBM binding z-score [5],PBM binding z-score [6],PBM binding z-score [7],PBM binding z-score [8],PBM binding z-score [9],PBM binding z-score [10],PBM binding z-score [11],PBM binding z-score [12],PBM binding z-score [13],PBM binding z-score [14],PBM binding z-score [15],PBM binding z-score [16],PBM binding z-score [17],PBM binding z-score [18]
GCATATAGGTAATACAAGGTGAAAGTGCGATTGT,3.95,3.56,1.03,1.01,0.954,0.734,0.452,1.35,0.831,0.52,0.903,0.659,0.584,0.39,0.992,4.13,1.19,0.133
AGTCAAAGTTCAGGACGAGGCAACGTAAAGCACG,-0.129,1.26,0.256,0.437,1.12,1.94,0.989,1.89,0.997,4.37,2.9,3.86,4.55,3.06,2.86,2.76,0.753,1.61
TGAACGAGGTTAAAGATCAGGGAACGTGGCGTCG,1.29,2.81,0.475,-0.0335,0.615,1.99,-0.0143,2.94,-0.0319,1.95,0.576,2.39,1.35,0.835,3.89,2.04,-0.132,0.34
CGAACTAGGTCATCGACAGGACAGTGAATAGTAA,8.14,8.42,4.29,4.27,2.79,1.76,0.984,2.53,2.3,3.88,2.75,4.84,4.87,2.2,2.72,3.06,0.98,1.39
GTACCAAGGTGAATAGGTCGTTGAAGAGTAGGCG,1.8,2.92,0.0444,-0.34,1.08,1.12,0.219,1.79,0.784,1.94,2.13,2.81,1.45,-0.183,1.9,1.91,0.593,0.198
AGTCAAAGTTCATCTAGGTAACGTACGATATGCT,1.04,4.13,1.4,2.09,2.4,5.22,6.7,3.95,1.06,5.06,3.93,5.49,5.82,4.69,4.69,3.28,0.448,5.04
TGTATTAGTTGATTAGGGCAACCGAAACAGCGGA,0.222,1.62,1.15,1.19,1.28,-0.072,0.169,0.311,1.53,0.862,0.715,0.692,0.807,-0.317,-0.0234,0.551,0.64,0.784
CCTCGGAGGACAGAAGGTCAGAGCTGTCCGCTTT,0.195,-0.199,-1.36,-1.28,1.06,1.35,-0.13,1.93,0.441,2.89,3.43,3.39,2.55,0.0371,1.89,2.22,-0.0461,-0.131
ACTAGTAGGCCAAGTTTGGGTCACTCAAACAAAG,5.38,4.97,0.793,0.699,0.944,0.935,-0.0858,1.74,-0.227,2.11,2.48,2.53,2.16,0.0627,1.15,2.6,1.31,0.613
CAAACTAAGTCACAGAGGTCAAAGTCCGTGCGTA,2.87,3.84,0.32,0.368,4.44,5.86,3.71,6.39,2.59,4.05,4.47,5.34,4.96,2.26,5.91,3.71,1.87,4.45
TCTCGGAGGACACGAAGGTCAGAGTTTTCCAGAG,1.44,1.35,-0.952,-0.619,1.53,2,1.37,2.07,0.114,3.32,3.77,3.25,3.92,0.753,2.03,2.83,1.19,1.93
TATACAGGGTCAAAGGCCAGAGTCCGAATGTCGA,2.36,4.8,1.49,0.522,2.08,4.27,0.713,5.31,0.835,4.31,3.69,5.63,4.75,2.69,6.54,3.62,0.963,2.67
TCTTGTAGATGAAGCAGGTTAAGAAAGCCTGAGT,1.86,0.0295,0.394,-0.11,0.107,0.195,0.164,0.228,-0.232,-0.0996,-0.21,-0.0639,-0.213,0.667,0.257,-0.0515,-0.455,-0.176
CCTACCAGGCCAATCTGGGTCACTCAAGGCTTGA,3.85,5.15,-0.114,-1.08,1.37,1.39,0.0886,1.66,0.203,1.71,2.5,1.37,1.64,-0.157,1.01,3.84,1.34,0.435
TCTGGTTGGTCAAAGGTCACACACTCGAAATGCG,3.03,5.67,2.56,3.21,7.5,6.15,2.71,7.76,4.92,4.96,4.94,7.36,6.25,1.79,8.3,4.07,2.65,3.34
TCTGCTAGGTCAACGATGGTCAGCCAATCTGCTA,4.18,4.29,0.0146,-0.247,1.87,1.6,-0.979,2.02,-0.83,4.26,3.23,4.3,5.2,1.06,2.55,3.16,0.561,-0.316

# From the supplement of paper PMC6555819
